From PubChem BioAssay AID2501 (Southern Research Specialized Biocontainment Screening …, 2010) come the findings set out here.

Hit rate of the full screen: of about 2,200 compounds, about 1,200 (55%) were called active. No cut-off is given here; in the data, nearly all actives have IC50 up to about 92 µM. The set was probably picked from earlier hits. Some of the results follow.

A short description of this experiment: counter assay for TAg ATPase ADP read-out – biochemical, ADP-Hunter, fluorescence, counter-screen (AID 2501).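 For inhibition: higher means more inhibition.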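 Note: purified T antigen ATPase.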 Conditions: series mostly up to 100 µM.
`NC(=O)C(Cc1ccccc1)N1C(=O)c2ccccc2C1=O` (stereo not given): the IC50 entry is “inactive”.

Turning to `Cn1c(SCC(=O)c2cc(Cl)c(Cl)s2)nnc1-c1ccco1`, the IC50 entry is “inactive”.

Consider `Cc1nn(-c2cccc(Cl)c2)c2nc(-c3ccco3)cc(C(=O)O)c12`, for which the IC50 entry is “inactive”.

`Cc1cccc(/C=N/n2c(-c3ccncc3)n[nH]c2=S)c1`: the IC50 was 88.6 µM (active).

With `Cc1ccc(C)n1/N=C1/NC(=O)CS1`, the IC50 entry was “inactive”.

Regarding `Nc1c(/C=C2/C=CC(=O)C(O)=C2)c(=O)nc2sc(CC(=O)N3CCCC3)nn12`, the IC50 is 8.26 µM (active).

Turning to `O=C(CSc1nnc(CNC(=O)c2ccco2)o1)Nc1ccccc1C(F)(F)F`, the IC50 result is “inactive”.

As to `CCNC(=S)Nc1cc(OCC)c(N2CCOCC2)cc1OCC`, the IC50 was 4.1 µM (active).

Turning to `O=c1c2ccccc2nc(COc2ccccc2)n1/N=C/c1ccc(O)c(O)c1`, the IC50 is 12.1 µM (active).

`CN(Cc1ccno1)Cc1cn(C)nc1-c1ccc(Oc2ccccc2)cc1`: the IC50 result is “inactive”.

As for `Cc1ccc(C)c(S(=O)(=O)N2CCCCC2CCNC(=O)C(=O)NCc2ccco2)c1` (stereo not given), the IC50 result is “inactive”.

`CC(=O)Nc1ccc(S(=O)(=O)Nc2nc3ccccc3nc2Nc2ccc(O)cc2)cc1`: the 50% inhibitory concentration (IC50) was 7.76 µM (active).

For the compound `COc1cc(/C=N/NC(=O)c2cccs2)ccc1O`, the IC50 was 4.58 µM (active).

In the case of `O=[N+]([O-])c1cc(CN2CCCC2)c2cccnc2c1O`, the IC50 entry was “inactive”.

Consider `Oc1ccc(-c2nc(-c3ccc(O)c(O)c3)cs2)cc1`, for which the IC50 is 17.4 µM (active).

On to `Cc1ccc(CNC(=O)C2CC(c3ccccc3[N+](=O)[O-])=NO2)cc1` (stereo not given), for which the IC50 result was “inactive”.

`COc1ccc(-c2c(-c3ccc(O)cc3O)n[nH]c2C)cc1OC`: the 50% inhibitory concentration (IC50) was 13.2 µM (active).

For the compound `Cc1ccc(NC(=O)COc2ccc(C3SCCS3)cc2)cc1`, the IC50 entry was “inactive”.

As to `Cc1cccn2c(CN(C)CCC3CCCCO3)c(C(=O)N3CCCCC3)nc12` (stereo not given), the IC50 entry is “inactive”.

Regarding `O=S(=O)(c1cccs1)N1CCN(c2ccc(O)cc2)CC1`, the IC50 was 5.21 µM (active).

As to `O=C(CN1CCN(c2ccc(O)cc2)CC1)Nc1cc(S(=O)(=O)N2CCOCC2)ccc1Cl`, the IC50 is 6.43 µM (active).

On to `Nc1cc(C(=O)O)ccc1Nc1ccccc1`, for which the IC50 was 5.63 µM (active).

Turning to `CCOC(=O)c1sc(N)nc1C(C)C`, the IC50 entry is “inactive”.

On to `COc1cc(/C=N/n2nnnc2N)ccc1O`, for which the half-inhibitory concentration (IC50) is 2.77 µM (active).

For `COc1ccc(CC(O)COS(N)(=O)=O)cc1` (stereo not given), the IC50 result was “inactive”.

Regarding `Cc1cc(=O)oc2c(N)c(O)ccc12`, the IC50 is 2.9 µM (active).

Consider `Cc1ccc(-c2c3c([nH]c(=S)c2C#N)CCCC3)o1`, for which the IC50 result was “inactive”.

On to `Cc1ccc(-n2nnnc2C(Cl)(Cl)c2nnnn2-c2ccc(C)cc2)cc1`, for which the IC50 result is “inactive”.

For `COc1cc(/C=C2/C(=N)N3C(=NC2=O)SN=C3S(C)(=O)=O)ccc1OS(=O)(=O)c1ccc(C)cc1`, the IC50 result is “inactive”.

Take `CCCN1C(=O)/C(=C/c2ccc(OCc3ccc(C(=O)O)cc3)c(OC)c2)NC1=S`: the IC50 entry is “inactive”.

With `CCCOc1ccccc1/C=C1\SC(N2CCCCC2)=NC1=O`, the IC50 entry was “inactive”.

Regarding `Cc1cc(N/N=C/c2ccc(O)cc2O)nc(N2CCOCC2)n1`, the IC50 is 22.7 µM (active).

For the compound `CCOC(=O)CNc1c(-c2ccc(O)cc2)nc2ccccn12`, the IC50 was 4.76 µM (active).

For the compound `O=C(O)CC(C(=O)O)n1nc(-c2ccccc2)cc1-c1ccccc1` (stereo not given), the IC50 result is “inactive”.

`COc1ccc(N2CCC(CNC(=O)Nc3ccccc3)C2)cc1` (stereo not given): the IC50 is 8.01 µM (active).

Regarding `CCN(C(=O)CN1CCN(c2ccc(O)cc2)CC1)c1c(N)n(Cc2ccccc2)c(=O)[nH]c1=O`, the IC50 is 4.79 µM (active).

Turning to `O=C(CCN1C(=O)c2ccccc2S1(=O)=O)NCc1ccco1`, the IC50 entry is “inactive”.

Regarding `CC(/C=N/n1c(-c2cccnc2)n[nH]c1=S)=C\c1ccccc1`, the IC50 is 38.8 µM (active).

`O=C(O)COc1ccccc1C(Nc1cccnc1)c1cc(Cl)c2cccnc2c1O` (stereo not given): the IC50 result was “inactive”.

On to `O=c1c(-c2ccc([N+](=O)[O-])cc2)coc2c(O)c(O)ccc12`, for which the IC50 was 11.1 µM (active).

Take `CCCn1c(SC(C)C(=O)O)nc2ccccc21` (stereo not given): the IC50 result is “inactive”.

For the compound `COc1cc(/C=N/NC(=O)c2ccc3nc[nH]c3c2)ccc1O`, the IC50 is 5.28 µM (active).

On to `CCCNC(=O)c1ccc2c(=O)c(O)c(-c3cccc(Br)c3)[nH]c2c1`, for which the IC50 entry was “inactive”.

In the case of `O=C(OCCCN1CCOCC1)c1ccc(O)c(O)c1`, the concentration for half-maximal inhibition (IC50) is 9.99 µM (active).

For `O=C(CSc1n[nH]c(-c2ccccc2)n1)c1ccc(O)c(O)c1`, the IC50 was 10 µM (active).

Take `Cc1ccc(S(=O)(=O)N2[C@@H](c3ccc(Cl)cc3)C(C(=O)O)=CC[C@H]2c2ccc(C(C)C)cc2)cc1`: the IC50 result was “inactive”.

As to `N#C/C(=C\c1cccc(Cl)c1)C(=O)c1ccccc1`, the IC50 entry was “inactive”.

Turning to `CCCN1CCN(C(=O)c2cc(COc3ccc4ncccc4c3)on2)CC1`, the IC50 result is “inactive”.

Regarding `CCn1c(Cc2ccccc2)nnc1SCC(=O)Nc1ccc(N2CCOCC2)c(Cl)c1`, the IC50 entry is “inactive”.

As for `N=c1c2c(ncn1CCCO)Oc1ccc3ccccc3c1C2c1ccccc1` (stereo not given), the IC50 result was “inactive”.

Turning to `O=C([C@H](Cc1ccccc1)NS(=O)(=O)c1ccc(Cl)cc1)N1CC[C@@]2(O)CCCC[C@H]2C1`, the IC50 is 18.9 µM (active).

For the compound `COCCCNC(=O)c1cc2cc3cc(OC)ccc3nc2o1`, the IC50 result was “inactive”.

Regarding `Oc1ccc(-c2csc(Nc3ccccn3)n2)cc1O`, the IC50 was 11.2 µM (active).

With `Cn1ccnc1SCC(=O)Nc1cccc(C(F)(F)F)c1`, the IC50 entry is “inactive”.

Consider `Cc1cc(-c2nc3c4c5c(sc4[nH]c(=O)n3n2)CCC5)c(C)o1`, for which the IC50 entry was “inactive”.

As for `N#C/C(=C\c1ccccc1OCc1ccc(C(=O)O)cc1)C(=O)Nc1ccc(O)cc1`, the IC50 was 5.71 µM (active).

Regarding `CN(C)CCN(C(=O)c1ccccc1Cl)c1nc2c(Cl)cccc2s1`, the IC50 entry is “inactive”.

Turning to `COC(=O)CCC(=O)OC1(C)C(=O)C=C2C=C3CCCN3C=C2C1=O` (stereo not given), the IC50 entry was “inactive”.

On to `Oc1ccc(N=Cc2ccc(O)c(O)c2)cc1`, for which the IC50 is 2.65 µM (active).

For `O=C(O)/C=C/c1ccc(O)cc1`, the IC50 was 8.81 µM (active).

Turning to `CN(C)C(=S)Nc1ccc(N2CCOCC2)cc1`, the IC50 was 2.52 µM (active).

For the compound `CCS(=O)(=O)c1ncc(Cl)c(C(=O)Nc2ccc(S(=O)(=O)N3CCCC(C)C3)cc2)n1` (stereo not given), the IC50 entry is “inactive”.

On to `CCCC1Nc2ccc(C(=O)O)cc2C2C=CCC12` (stereo not given), for which the IC50 result is “inactive”.

Take `C=CCn1c(SCC(=O)c2ccc(O)c(O)c2)nnc1-c1ccccc1OC`: the IC50 is 10.2 µM (active).

In the case of `Cc1cc(C)c(S(=O)(=O)Nc2ccc(O)cc2)cc1C`, the IC50 is 12.1 µM (active).

For `Cc1ccccc1Nc1c(-c2ccccn2)nc2ccccn12`, the IC50 is 10.9 µM (active).

With `Oc1ccc(/C=N/Nc2cc(N3CCCC3)nc(N3CCCC3)n2)cc1O`, the IC50 was 31.9 µM (active).

On to `Cc1ccc2c(c1)NC(=O)c1cccnc1N2`, for which the IC50 is 4.54 µM (active).

For `CN1/C(=C\C=N\NC(=O)c2ccc(O)cc2)C(C)(C)c2ccccc21`, the IC50 is 8.51 µM (active).

Take `CC(C)(C)n1nc2c(c1NC(=O)c1ccccc1S(=O)(=O)C(F)F)CS(=O)(=O)C2`: the IC50 result was “inactive”.

Take `COc1ccc(OC)c(-c2c3cc(O)c(=O)cc-3oc3cc(O)c(O)cc23)c1`: the IC50 entry is “inactive”.

`CCN(CC)S(=O)(=O)c1ccc(N2CCCCC2)c(NC(=O)/C=C/c2cc(OC)c(OC)c(OC)c2)c1`: the IC50 entry was “inactive”.

Consider `C[c-]1[c-](C)[c-](C)[c-](C)[c-]1C.[Fe].c1cc2nccc(N3CCCC3)[c-]2c1` (stereo not given), for which the half-maximal inhibitory concentration (IC50) is 5.8 µM (active).

Regarding `O=c1[nH]c(=O)c2nnc(N/N=C\c3ccc(O)cc3)nc2[nH]1`, the IC50 was 7.96 µM (active).

Take `CCCCSc1cc(C)nc(N)n1`: the IC50 result is “inactive”.

For `O=c1[nH]c(/C=C\c2ccc(O)c(O)c2)nc(O)c1[N+](=O)[O-]`, the concentration for half-maximal inhibition (IC50) was 5.5 µM (active).

Turning to `CN(C)c1nc(NCc2ccccc2)nc(N/N=C/c2ccc(Cl)cc2Cl)n1`, the IC50 entry is “inactive”.

As for `Cc1ccc(C2(CCNCc3ccco3)CCOC(C(C)C)C2)cc1` (stereo not given), the IC50 result was “inactive”.

On to `C#CCOCCOCCOCCNc1nc(N2CCN(C(=O)CCCCCCCCCCNC(=O)[C@H]([C@@H](C)CC)n3cc(CCCCN=C(N)N)nn3)CC2)nc(N2CCN(C(=O)CCCCCCCCCCNC(=O)[C@H]([C@@H](C)CC)n3cc(CCCCN=C(N)N)nn3)CC2)n1`, for which the IC50 result is “inactive”.

Take `Cc1ccc(C(=O)Oc2oc(-c3ccccc3)nc2C=Nc2ccc(N(C)C)cc2)cc1`: the IC50 entry was “inactive”.

Consider `CN1CSC2=C(C#N)C(c3cccc(OCc4ccccc4)c3)CC(=O)N2C1` (stereo not given), for which the IC50 is 21.8 µM (active).

As for `O=C(CSc1cccc2cccnc12)N/N=C/c1ccc(O)cc1`, the IC50 is 4.35 µM (active).

`COc1ccc(CNS(=O)(=O)c2ccc(F)c(C(=O)Nc3ccc(OC)cc3)c2)cc1`: the IC50 entry is “inactive”.

On to `COc1ccc(S(=O)(=O)N(CC(=O)NCc2ccccn2)c2ccc(Cl)cc2)cc1`, for which the IC50 result was “inactive”.

With `Cc1ccnc(NC(=S)NC(=O)/C=C/c2ccco2)c1`, the IC50 result was “inactive”.

On to `Cc1cc(C)c(S(=O)(=O)/N=C2/C=C(SCC(=O)O)C(=O)c3ccccc32)cc1C`, for which the IC50 result is “inactive”.

Consider `COc1ccc2c(c1OC)C(=O)N1c3ccccc3N=C(c3ccc([N+](=O)[O-])cc3)CC21` (stereo not given), for which the IC50 result is “inactive”.

In the case of `OC[C@H]1O[C@@H](Oc2cc(O)cc(/C=C/c3ccc(O)cc3)c2)[C@H](O)[C@@H](O)[C@@H]1O`, the IC50 is 7.7 µM (active).

Turning to `COc1ccc(C2=CC3=C(Br)C(=O)C(C)(OC(=O)c4cccs4)C(=O)C3=CO2)cc1` (stereo not given), the IC50 result was “inactive”.

`COc1ccc(N2CCC(CNC(=S)Nc3c(C)cc(C)cc3C)C2)cc1` (stereo not given): the IC50 was 12.1 µM (active).

`COc1ccc(C(=O)Nc2ccc(O)c3ccccc23)cc1`: the IC50 was 13.1 µM (active).

As to `Cc1nnc(SCC(=O)Nc2ccc(N(C)C)cc2)n(N)c1=O`, the IC50 was 5.56 µM (active).

For the compound `Cc1ccc(C(=O)C2CCN(CC(=O)Nc3ccc(N(C)C)cc3)CC2)cc1`, the IC50 is 6.37 µM (active).

With `COc1ccc(N2CSC3=C(C#N)C(c4cccs4)CC(=O)N3C2)cc1` (stereo not given), the IC50 was 7.88 µM (active).

Consider `COc1cc(/C=C2\SC(=Nc3ccc(Cl)c(C(=O)O)c3)NC2=O)c(Br)c(Br)c1O`, for which the IC50 is 3.98 µM (active).

As for `COC(=O)C1=C(O)/C(=C/c2cccc(OC)c2O)N=C1C`, the IC50 is 6.57 µM (active).

As for `COc1ccc(-c2nnc(SCC(=O)c3ccc[nH]3)n2-c2ccccc2)cc1`, the IC50 entry was “inactive”.

In the case of `Cc1ccc(-n2c(-c3cc(-c4ccco4)[nH]n3)n[nH]c2=S)c(Br)c1`, the IC50 result was “inactive”.

As to `Cc1ccc(OCCC(=O)N2CCN(c3ccc(O)cc3)CC2)cc1`, the IC50 is 4.43 µM (active).

For `O=c1c2c([N+](=O)[O-])cc([N+](=O)[O-])cc2sn1Cc1ccccc1`, the IC50 is 77.3 µM (active).

For `CNC(=S)N1CCN(c2ccc(OC)cc2)CC1`, the IC50 is 8.87 µM (active).

`COc1ccccc1CNC(=O)c1ccc(CS(=O)Cc2cccc(Cl)c2)o1` (stereo not given): the IC50 was 12.8 µM (active).

Take `O=S(=O)(Nc1ccc(O)cc1)c1cccc2cccnc12`: the IC50 was 4.75 µM (active).

As to `CC(C)(C)c1ccc(OCC(O)CS(=O)(=O)c2ccccn2)cc1` (stereo not given), the IC50 entry is “inactive”.

Take `CN1C=CC=C/C1=C(\C#N)c1nc2ccccc2[nH]1`: the IC50 is 4.36 µM (active).
